CYP2C9 inhib: inhibitors of human CYP2C9. P11712. CYP2C9 Supersomes, luciferin-H conversion, luminescence. inhibition, % at 5 µM. 96,000 compounds, 20% hits. AID 777;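 active = blocking of liver enzyme CYP2C9 beyond about 50% at 5 µM, limit read from the data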
CYP2C19 inh: blocks human cytochrome P450 2C19; P33261; CYP2C19 Supersomes, luciferin-H EGE luminescence, 30 min; inhibition, % at 5 µM; 96,000 compounds, 21% hits; AID 778;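 active = CYP2C19 inhibition above a set limit at 5 µM in the primary screen, cut at about 50% in these data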;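 also: plate controls were negative control wells for no effect and 2.5 mM tranylcypromine positive control for full effect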
Target sequence (P33261 whole entry, looked up): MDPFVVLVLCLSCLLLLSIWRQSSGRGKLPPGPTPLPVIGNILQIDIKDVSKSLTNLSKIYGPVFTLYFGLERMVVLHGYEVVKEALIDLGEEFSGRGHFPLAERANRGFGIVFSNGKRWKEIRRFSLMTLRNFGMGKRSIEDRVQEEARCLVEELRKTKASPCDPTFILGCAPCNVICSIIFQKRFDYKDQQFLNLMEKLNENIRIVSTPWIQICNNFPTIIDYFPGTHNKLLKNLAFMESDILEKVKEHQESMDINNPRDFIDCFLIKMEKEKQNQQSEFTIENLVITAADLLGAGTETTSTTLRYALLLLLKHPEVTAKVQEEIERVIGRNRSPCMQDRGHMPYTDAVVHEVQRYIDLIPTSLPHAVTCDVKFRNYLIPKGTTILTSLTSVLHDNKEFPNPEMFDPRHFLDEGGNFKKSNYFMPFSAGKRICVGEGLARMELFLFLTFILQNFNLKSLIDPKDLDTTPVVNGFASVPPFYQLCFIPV
CYP2C19 act: cytochrome P450 2C19 (human) activation | P33261 | activation factor at 5 µM | 96,000 tested, under 10 active | recombinant CYP2C19, luciferin-H EGE luminescence; active compounds read high; 0 = fully inhibited enzyme, 1 = untreated enzyme;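 active = activation factor of at least 2 at 5 µM in the primary screen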;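 also: 0 = wells with 2.5 mM tranylcypromine and 1 = vehicle-only wells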
PostGolgi yeast: growth inhibition of a yeast mutant, post-Golgi transport screen; 98,000 compounds, 0.9% hits; inhibition, % at 10 µM; AID 739; post-Golgi transport phenotypic cell assay;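 also: yeast cells grown in 1536-well plates; yeast grown about 18 h at 30C before absorbance read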
PostGolgi ctrl: growth of the yeast control strain, post-Golgi counter-screen. efflux-deficient yeast background strain, growth absorbance A615, 16 h. inhibition, % at 10 µM. 98,000 compounds, 5% hits
CYP2C9 act: CYP2C9 (human) activation; P11712; recombinant CYP2C9, luciferin-H conversion, luminescence; active compounds read high; factor 1 = untreated enzyme, 0 = blocked; activation factor at 5 µM; 96,000 compounds, 1.4% hits;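 active = activation factor of 2 or more for CYP2C9 at a 5 µM dose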;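 also: 0 = sulfaphenazole-blocked wells and 1 = vehicle-only wells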
Starred values were filed as active, the others as inactive; . = no result shown. Hits are enriched below; roughly 32% of the tested compounds scored in any of these assays. Rule as the data show it, unless noted: active = inhibition above about 30%; inactive = the rest.

SMILES	CYP2C9 inhib	CYP2C19 inh	CYP2C19 act	PostGolgi yeast	PostGolgi ctrl	CYP2C9 act
O=C(Nc1cccc(S(=O)(=O)N2CCOCC2)c1)c1cc2c(s1)CCC2	97*	52*	0.5	3	11	0
CCCc1ccc(C(C)NC(=O)c2cnccn2)cc1 (configuration not stated)	53*	76*	0.2	-4	9	0.5
CC(C)C(=O)Nc1ccc(Cc2ccc(NC(=O)C(C)C)c(O)c2)cc1O	93*	64*	0.4	-2	17	0.1
COc1ccc(CCNC(=O)c2cc3ccccn3n2)c(OC)c1OC	17	75*	0.2	-3	11	0.8
O=C(Nc1cccc2nsnc12)c1ccc(F)cc1	9	26	0.7	8	4	0.9
CCOC(=O)c1cnn(-c2cc(Oc3ccccc3C)ncn2)c1N	14	12	0.9	-19	-8	0.9
COc1ccc2oc(=O)c(C(=O)N3c4ccccc4CC3C)cc2c1 (configuration not stated)	68*	20	0.8	9	11	0.3
CCc1ccccc1NC(=O)c1ccc(CN2CCC(Cc3ccccc3)CC2)cc1	35	56*	0.4	0	7	0.7
COCCN=C1Sc2nc3c(C)cccc3cc2CN1Cc1ccco1	57*	30	0.7	-5	10	0.4
N#Cc1nc(-c2ccco2)oc1N1CCN(c2cccc(Cl)c2)CC1	69*	76*	0.2	-3	22	0.3
CCOC(=O)CNc1nc(C#N)nc(N2CCOCC2)n1	-3	-5	1	5	3	1
COCCNC(=O)CSc1nc2ccc(N3CCOCC3)cc2c(=O)n1Cc1ccc(OC)cc1	84*	49	0.5	1	11	0.2
CCCS(=O)(=O)N1CCCC(C(=O)NCCCN2CCN(c3cccc(Cl)c3)CC2)C1 (configuration not stated)	13	-3	1	6	11	0.9
O=C(CSc1nnc(-c2ccccc2)o1)OCc1ccccc1	4	3	1	-5	2	1
O=C(NC(=S)NNC(=O)c1cccs1)c1ccc(Br)o1	46	-4	1	2	3	0.5
O=C(Nc1ccccc1)N1CC=C(c2ccc(F)cc2)CC1	30	56*	0.4	-7	12	0.7
Cc1nc2nc(Cc3ccccc3)[nH]n2c(=O)c1Cc1ccccc1	-1	-13	1.1	10	-1	1
O=C(CSc1ccc2nnc(-c3ccccn3)n2n1)N1CCN(c2ccccc2)CC1	-1	38	0.6	2	7	1
Cc1ccc(C)c(CSc2nnc(-c3cccs3)n2Cc2ccco2)c1	49	52*	0.5	26	35*	0.5
CN(C(=O)c1ccc(=O)[nH]c1)C1(C(=O)NC2CCCCC2)CCCCC1	-8	-11	1.1	-2	3	1.1
O=C(Nc1nc2c(s1)CCCC2)C1CCCN1C(=O)c1cccs1 (configuration not stated)	39	42	0.6	6	2	0.6
CCOC(=O)c1sc(NC(=O)c2ccccc2OC)nc1C	21	-22	1.2	-2	42*	0.8
CSc1cccc(NC(=O)c2ccc(Cl)nc2)c1	-3	17	0.8	5	4	1
COc1cccc(N2C(=O)Nc3ccccc3C2(O)C(=O)NCc2ccc3c(c2)OCO3)c1 (configuration not stated)	9	61*	0.4	-2	6	0.9
COc1ccc(Nc2nc(C)cc(C)c2C(N)=O)c(OC)c1	2	15	0.9	4	3	1
CCN1C(=O)CC(C(=O)O)SC1=Nc1ccc(OC)cc1 (configuration not stated)	-8	-5	1	0	14	1.1
COc1ccc(C(=O)NNC(=O)Cc2ccc(-c3ccccc3)cc2)cc1OC	-24	-13	1.1	-5	0	1.2
O=C(Nc1nc2cc(Cl)ccc2s1)C1CCCN(S(=O)(=O)c2cccc3cccnc23)C1 (configuration not stated)	-106	7	0.9	2	36*	2.1*
CCC1CCc2c(sc3ncnc(N4CCOCC4)c23)C1 (configuration not stated)	43	89*	0.1	20	25	0.6

Bioassay records: PubChem, several laboratories
